Most compounds without a hit are left out; they make up all but 6.3% or so of the library.
NADH coupling = blocks coupling enzymes of NAD/NADH assays; coupled PK/LDH NADH assays, four targets; IC50, µM (highest dose often 10 µM), inactives show top-dose inhibition; 65,000 compounds, 0.02% hits;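 active = single-dose screening hits from any of four coupled enzyme assays that gave an IC50 when retested across doses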;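 also: the DPM-DC format reads NADH fluorescence rather than 340 nm absorbance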
DPM-DC inhibit = blocks S. pneumoniae diphosphomevalonate decarboxylase. 65,000 compounds, 0.49% hits. calls only at 10 µM. purified DPM-DC, PK/LDH coupled NADH fluorescence;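 active = the 320 compounds with the highest percent inhibition in the single-dose primary screen, excluding strongly autofluorescent ones, cut at about 32% in these data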;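 also: kinetic rate of NADH fluorescence loss reporting ADP formed by the decarboxylase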
MK inhibit = S. pneumoniae mevalonate kinase inhibition. AID 555. inhibition, % at 10 µM. 65,000 compounds, 0.48% hits. purified MK, PK/LDH-coupled NADH absorbance 340 nm;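 active = ranked among the strongest by inhibition in the single 10 µM screen, a fixed top-ranked set picked for dose follow-up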
Autofluor 339 = intrinsic fluorescence of library compounds, ex339/em460 – biochemical, MLSMR library, data from DPM-DC assay, artefact control, profiling panel. compound autofluorescence, ex339/em460 nm, NADH buffer; stronger effect = higher value; 1 = no-compound wells, NADH background. fluorescence fold increase at 10 µM. 65,000 compounds, 5.5% hits;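 active = at 10 µM, mean starting fluorescence two-fold or more over control wells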;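 also: signal is the first read of a kinetic run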
Abs 340nm = compounds absorbing at 340 nm. compound absorbance at 340 nm, fold over control. fold change at 10 µM. 65,000 tested, under 10 active. AID 708;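 active = at 10 µM dose, initial 340 nm absorbance at least 2 fold that of control wells; inactive = change under 2 fold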;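 also: initial absorbance extrapolated from kinetic A340 decline of NADH oxidation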
Spn PMK inh = S. pneumoniae PMK inhibition. inhibition, % at 10 µM. purified PMK, PK/LDH-coupled NADH absorbance 340 nm. 65,000 compounds, 0.49% hits;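 active = top-ranked compounds by inhibition in the single 10 µM screen, taking a fixed number of the strongest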;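 also: 0% = full reaction with DMSO carrier and 100% = background rate without enzyme reaction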
An asterisk follows results filed as active; i = inactive; . = no result shown; + = active, no number.

SMILES	NADH coupling	DPM-DC inhibit	MK inhibit	Autofluor 339	Abs 340nm	Spn PMK inh
O=c1c2c3nc4ccccc4nc3n(/N=C/c3ccco3)c2ncn1CCC1=CCCCC1	2.0%	i	0.0	1.44	1.1	5.0
COc1ccc(S(=O)(=O)N2CCN(C(=O)COc3ccc4c(C)cc(=O)oc4c3)CC2)cc1	10.0%	i	6.0	2.56*	1.07	7.0
O=C(CCCc1ccccc1)NCc1cccnc1	3.0%	i	9.0	1.08	1.07	0.0
COc1ccc2[nH]c3c(c2c1)CCn1c-3nc2ccccc2c1=O	5.0%	.	9.0	2.24*	1.15	0.0
Cc1cccc(N(C)S(=O)(=O)c2ccc3[nH]cc(C(=O)N4CCOCC4)c(=O)c3c2)c1	6.0%	i	5.0	2.04*	1.11	0.0
CCOC(=O)N1CCC(NC(=O)c2ccc3c(c2)N(CC)CCS3)CC1	4.0%	.	9.0	2.42*	0.99	5.0
c1ccc(C(c2nnnn2C2CCCC2)N2CCCCCC2)nc1 (stereo not given)	6.0%	i	8.0	1.17	1.02	11.0
COc1ccc(-c2c(C)oc3c(CN4CCCCC4C)c(O)ccc3c2=O)cc1OC (stereo not given)	5.0%	.	2.0	2.21*	1.11	7.0
N#Cc1cc(N)c(Nc2ccccc2)cc1C#N	14.0%	i	0.0	3.54*	1.08	10.0
CCOC(=O)CSc1nnc(CNC(=O)c2ccc(OC)cc2)n1C1CCCCC1	7.0%	i	2.0	1.06	1.01	19.0
O=c1oc2ccc(Br)cc2cc1-c1nc2ccccc2o1	10.0%	i	9.0	2.27*	1.01	6.0
C=C(C)Cn1c(N2CC(C)CC(C)C2)nc2c1c(=O)[nH]c(=O)n2C (stereo not given)	2.0%	i	3.0	1.05	0.97	5.0
O=C(Nc1ncnc2c1CCC2)C12CC3CC(CC(C3)C1)C2	10.0%	i	9.0	1.05	0.99	16.0
COc1ccc(C2C=C(c3ccccc3)Nc3ncnn32)cc1 (stereo not given)	6.0%	.	7.0	3.39*	1.04	12.0
COc1ccc(-c2noc(-c3ccccc3F)n2)cc1	5.0%	i	4.0	1.1	1.03	8.0
O=C(NC1(C(=O)NC2CCCC2)CCCCC1)c1ccc2c(c1)OCO2	3.0%	i	9.0	1.1	1.03	0.0
N#Cc1c(N2CCCC2)nc(N)c2c(N)nc(N3CCCC3)cc12	2.0%	.	3.0	2.51*	0.97	5.0
Cc1ccc2[nH]c(=O)c(CN(CCN3CCOCC3)C(=O)Nc3ccc(F)cc3)cc2c1	6.0%	i	10.0	1.22	1.04	8.0
COC(=O)C(C)Sc1nc(-c2ccc(OC)cc2)nc2c1c(=O)n(C)c(=O)n2C (stereo not given)	13.0%	i	5.0	3.59*	1.06	14.0
COc1ccc(-c2nnc3ccc(SCC(=O)NCc4ccco4)nn23)cc1OC	3.0%	i	0.0	1.06	1.03	9.0
CCOC(=O)C1CCN(S(=O)(=O)c2ccc(-c3nc4ccccc4s3)s2)CC1	8.0%	i	6.0	2.17*	1.07	13.0
O=C(NCc1cccnc1)C1CCN(S(=O)(=O)c2cccs2)CC1	4.0%	i	1.0	1.04	0.98	12.0
Cc1ccc2nc(NC(=O)c3cccs3)sc2c1	3.0%	i	0.0	1.46	1.1	0.0
Cc1ccc(-c2cc(-c3ccc(C)o3)nc(N)c2C#N)cc1	6.0%	.	12.0	3.8*	1.01	0.0
CCCC(=O)NC(Nc1ccc(S(=O)(=O)Nc2cc(C)on2)cc1)(C(=O)OCC)C(F)(F)F (stereo not given)	3.0%	i	4.0	1.14	0.95	5.0
SMILES	NADH coupling	DPM-DC inhibit	MK inhibit	Autofluor 339	Abs 340nm	Spn PMK inh
O=C(c1ccc(CS(=O)(=O)Cc2ccc(Cl)cc2)o1)N1CCCC1	9.0%	i	2.0	1	0.99	26.0*
COc1nc(NCCC2=CCCCC2)nc(OC)n1	13.0%	i	9.0	1.03	1.03	12.0
O=C(COC(=O)c1cc(=O)[nH]c2ccccc12)NC(=O)NC1CCCCC1	9.0%	i	0.0	2.05*	1.06	13.0
CCOc1ccc(-c2nc(C#N)c(N3CCN(C)CC3)o2)cc1	2.0%	.	6.0	2.92*	1.04	1.0
CC(=O)N1c2c(cc(Br)cc2S(=O)(=O)NCc2ccc3c(c2)OCO3)CC1C (stereo not given)	3.0%	i	8.0	1.06	1.03	0.0
CCOC(=O)c1sc(NC(=O)c2ccc(Cl)s2)cc1C	4.0%	.	6.0	2.13*	1.06	1.0
COc1cc(CN(C)CCc2ccccn2)cc(OC)c1OC	22.0%	i	52.0*	1.13	1.05	15.0
c1nc(N2CCOCC2)c2sc3nc(N4CCOCC4)c4c(c3c2n1)CCCC4	7.0%	i	6.0	1.23	1.03	13.0
Cn1cnnc1SCC(=O)n1c2ccccc2c2ccccc21	36.0%	i	67.0*	1.11	1.01	42.0*
COc1ccccc1N1CCN(C/C=C/c2ccc(N(C)C)cc2)CC1	12.0%	i	35.0	1.24	1.09	0.0
O=C(NCCCN1CCc2ccccc2C1)C1CCN(S(=O)(=O)N2CCCC2)CC1	9.0%	i	0.0	0.99	1.03	24.0
COc1ccccc1CNCc1cc(OC)c(OC)cc1OC	25.0%	i	53.0*	1.09	1.08	22.0
CS(=O)(=O)N1CCCC(C(=O)NCCc2ccccc2)C1 (stereo not given)	3.0%	i	7.0	1.11	1.03	1.0
CCOC(=O)c1[nH]c(C)c(CN(Cc2ccco2)C(=O)C(F)(F)F)c1C	2.0%	i	0.0	1.07	1.01	6.0
N=c1c(C(=O)NC2CCCC2)cc2c(=O)n3ccccc3nc2n1C1CCCC1	6.0%	.	0.0	5.21*	1.02	12.0
COc1cccc(C2NC(CCSC)(C(=O)O)C3C(=O)N(C(C)C)C(=O)C23)c1O (stereo not given)	0.0%	i	0.0	1.07	1.04	0.0
COc1cccc(Oc2c(C)oc3c(CN4CCOCC4)c(O)ccc3c2=O)c1	11.0%	.	8.0	3.83*	1.06	13.0
CCN(CC)c1ccc2cc(-c3nc4ccccc4[nH]3)c(=O)oc2c1	8.0%	i	37.0	1.09	0.8	i
CCOC(=O)Nc1cc(=O)c2ccccc2o1	3.0%	i	2.0	1.57	1	0.0
COCCNC(=O)c1c[nH]c2ccc(S(=O)(=O)N3CCC4(CC3)OCCO4)cc2c1=O	10.0%	.	0.0	2.12*	1.08	19.0
COc1ccc(CNC(=O)c2cc3c(=O)n4ccccc4nc3n(Cc3cccnc3)c2=N)cc1	6.0%	i	5.0	1.91	1.1	0.0
O=C(c1cc(-c2ccccc2)nc2ccccc12)N1CCOCC1	3.0%	i	2.0	1.12	1.04	6.0
CC1CN(S(=O)(=O)c2cccc(C(=O)OCC(=O)Nc3ccc4c(c3)OCO4)c2)CC(C)O1 (stereo not given)	7.0%	i	0.0	1.02	1.01	21.0
Cc1c2c(nc3c(C(=O)NC4CCCC4)cnn13)CCCC2	12.0%	.	0.0	4.9*	1.01	23.0

Compound activity (PubChem)
